Experimental data from PubChem BioAssay AID1159580 (chemical genetic matrix, 2015).
Values joined by “and” are separate entries in the source; they are usually repeats but may differ in a detail not shown here. Equal entries are not always repeated. The campaign covered roughly 5,500 compounds. About 2,000 (36%) were called active. Not shown: some 18% with an inconclusive outcome. Cut-off read from the data, not from the text of the source: active = normalized growth mostly below about 0.91 (no sharp cut-off); inconclusive = no clear call, values can overlap the other calls; inactive = mostly above about 0.92. This is one part of the list.

Experiment: chemical genetic growth profiling, strain panel (AID 1159580);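 note: tested at 20 µM; growth read once vehicle control cultures reached saturation at 30 °C; 1 = growth at the plate median or of vehicle wells; lower values mean less growth of the strain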
Details: S. cerevisiae deletion strains, growth OD
[1] = locus YAL013W, strain DEP1, hits give low values
[2] = locus YBR229C, strain ROT2, hits give low values
[3] = locus YCL061C, strain MRC1, hits give low values
[4] = locus YDL101C, strain DUN1, hits give low values
[5] = locus YEL061C, strain CIN8, hits give low values
[6] = locus YGR078C, strain PAC10, hits give low values
[7] = locus YHR030C, strain SLT2, hits give low values
[8] = locus YJR043C, strain POL32, hits give low values
[9] = locus YJR075W, strain HOC1, hits give low values
[10] = locus YLR039C, strain RIC1, hits give low values
[11] = locus YLR262C, strain YPT6, hits give low values
[12] = locus YMR263W, strain SAP30, hits give low values
[13] = locus YNL153C, strain GIM3, hits give low values
[14] = locus YNL322C, strain KRE1, hits give low values

Measured: normalized growth

Cc1ccc(OCc2nnc(SCC(=O)Nc3cccc4c3OCO4)n2-c2ccccc2)c2c1CCC2
inactive: [1] 1.01 | [2] 1.01 | [3] 1 | [4] 0.992 | locus YDR150W, strain NUM1, hits give low values 0.982 | [5] 0.99 | [6] 1 | locus YGR229C, strain SMI1, hits give low values 0.993 | [7] 1 | locus YHR087W, strain rtc3, hits give low values 0.992 | [8] 1 | [9] 1.01 | locus YKL190W, strain CNB1, hits give low values 0.973 | [10] 0.991 | locus YLR058C, strain SHM2 (second series), hits give low values 1.01 | locus YLR085C, strain ARP6, hits give low values 0.995 | [11] 0.985 | locus YML094W, strain GIM5, hits give low values 0.98 | locus YMR219W, strain ESC1, hits give low values 0.999 | [12] 1.01 | locus YNL128W, strain TEP1, hits give low values 0.984 | [13] 1 | locus YNL298W, strain CLA4 (second series), hits give low values 0.988 | [14] 0.992 | locus YNR030W, strain Alg12, hits give low values 0.995 | locus YPL055C, strain LGE1, hits give low values 0.991 | locus YPL241C, strain CIN2, hits give low values 0.999 | locus YPR135W, strain CTF4, hits give low values 1.02

C[C@H](CCC(=O)O)[C@H]1CCC2C3C(CC[C@@]21C)[C@@]1(C)CC[C@@H](O)C[C@H]1C[C@H]3O (some centres undefined)
active: locus YDR137W, strain rgp1, hits give low values 0.786 | locus YLR262C, strain YPT6 (second series), hits give low values 0.799 | locus YOL147C, strain pex11, hits give low values 1.07 [resistant] | locus YOR231W, strain MKK1, hits give low values 0.849
inactive: [1] 1.02 | locus YAL021C, strain ccr4, hits give low values 1.01 | locus YAL026C, strain drs2, hits give low values 0.987 | locus YAL030W, strain snc1, hits give low values 1.02 | locus YBL061C, strain skt5, hits give low values 1.02 | locus YBR009C, strain hhf1, hits give low values 0.973 | locus YBR021W, strain FUR4, hits give low values 1.02 | locus YBR023C, strain chs3, hits give low values 1.01 | locus YBR171W, strain sec66, hits give low values 1 | [2] 1.02 | locus YBR231C, strain swc5, hits give low values 1.03 | locus YBR279W, strain paf1, hits give low values 1.01 | locus YCL011C, strain gbp2, hits give low values 1 | locus YCL016C, strain dcc1, hits give low values 0.982 | locus YCL029C, strain bik1, hits give low values 1.05 | [3] 0.998 | locus YCL069W, strain vba3, hits give low values 1.02 | locus YCR088W, strain abp1, hits give low values 1.02 | locus YDL005C, strain med2, hits give low values 1.01 | locus YDL035C, strain GPR1, hits give low values 0.985 | locus YDL040C, strain nat1, hits give low values 1.01 | locus YDL074C, strain BRE1, hits give low values 1.09 | [4] 1.02 | locus YDL134C, strain PPH21, hits give low values 1 | locus YDL185W, strain tfp1, hits give low values 1.07 | locus YDL192W, strain arf1, hits give low values 1.05 | locus YDR001C, strain nth1, hits give low values 1.02 | locus YDR069C, strain doa4, hits give low values 1.01 | locus YDR101C, strain arx1, hits give low values 1.04 | locus YDR159W, strain sac3, hits give low values 1.02 | locus YDR162C, strain NBP2, hits give low values 1.02 | locus YDR195W, strain ref2 1.13 | locus YDR297W, strain sur2, hits give low values 1.02 | locus YDR318W, strain mcm21, hits give low values 1.03 | locus YDR334W, strain swr1, hits give low values 1.04 | locus YDR335W, strain msn5, hits give low values 1.02 | locus YDR388W, hits give low values 1.04 | locus YDR392W, strain spt3, hits give low values 0.923 | locus YDR502C, strain sam2, hits give low values 1.04 | locus YEL003W, strain gim4, hits give low values 0.998 | locus YEL037C, strain rad23, hits give low values 1.02 | locus YEL061C, strain CIN8 (second series), hits give low values 1.02 | [5] 1.02 | locus YER015W, strain faa2, hits give low values 1.05 | locus YER016W, strain bim1, hits give low values 1.01 | locus YER110C, hits give low values 1.05 | locus YER111C, strain swi4, hits give low values 1.02 | locus YER155C, strain BEM2 (second series), hits give low values 1.05 | locus YER155C, strain BEM2, hits give low values 1.04 | locus YER167W, strain BCK2, hits give low values 1.03 | locus YFR010W, strain ubp6, hits give low values 1.03 | locus YGL078C, strain dbp3, hits give low values 0.953 | locus YGL086W, strain mad1, hits give low values 1.03 | locus YGL167C, strain pmr1, hits give low values 1.02 | locus YGL173C, strain kem1, hits give low values 0.969 | locus YGL227W, strain vid30, hits give low values 1.02 | locus YGL240W, strain doc1, hits give low values 1.02 | locus YGL248W, strain PDE1, hits give low values 1.01 | locus YGL253W, strain hxk2, hits give low values 1.01 | [6] 1.03 | locus YGR135W, strain pre9, hits give low values 1.02 | locus YGR252W, strain gcn5, hits give low values 0.929 | locus YHR013C, strain ard1, hits give low values 1.06 | locus YHR027C, strain rpn1, hits give low values 1.01 | [7] 1.05 and 0.889 | locus YHR079C, strain IRE1 (second series), hits give low values 1.05 | locus YHR079C, strain IRE1, hits give low values 0.87 | locus YHR094C, strain hxt1, hits give low values 1.05 | locus YHR129C, strain ARP1, hits give low values 1.03 | locus YHR142W, strain chs7, hits give low values 0.993 | locus YHR200W, strain rpn10, hits give low values 1.06 | locus YIL066C, strain RNR3, hits give low values 1.03 | locus YIL073C, strain SPO22, hits give low values 1.12 | locus YIL125W, strain kgd1, hits give low values 1.05 | locus YIR030C, strain dcg1, hits give low values 1.05 | locus YJL092W, strain hpr5, hits give low values 1.03 | locus YJL095W, strain BCK1 (second series), hits give low values 1.02 | locus YJL095W, strain BCK1, hits give low values 1.04 and 0.89 | locus YJL115W, strain asf1, hits give low values 1.03 | locus YJL129C, strain trk1, hits give low values 1.03 | locus YJL134W, strain LCB3, hits give low values 1.03 | locus YJL154C, strain vps35, hits give low values 1.03 | locus YJL164C, strain tpk1, hits give low values 0.992 | locus YJL166W, strain qcr8, hits give low values 0.979 | locus YJL168C, strain set2, hits give low values 1.05 | locus YJL187C, strain SWE1 (second series), hits give low values 1 | locus YJL187C, strain SWE1, hits give low values 1.02 | [8] 0.999 | locus YJR066W, strain TOR1, hits give low values 0.862 | [9] 1.04 | locus YKL009W, strain mrt4, hits give low values 0.9 | locus YKL068W, hits give low values 1.03 | locus YKL085W, strain MDH1 (second series), hits give low values 1.03 | locus YKL085W, strain MDH1, hits give low values 1.03 | locus YKL160W, strain elf1, hits give low values 0.974 | locus YKR001C, strain vps1, hits give low values 1.09 | locus YKR026C, strain gcn3, hits give low values 1.03 | locus YKR091W, strain srl3, hits give low values 1.01 | locus YLL001W, strain dnm1, hits give low values 0.991 | locus YLL026W, hits give low values 1.02 | locus YLL041C, strain sdh2, hits give low values 1.03 | locus YLR027C, strain aat2, hits give low values 1.01 | [10] 1.02 | locus YLR058C, strain SHM2, hits give low values 1.01 | locus YLR102C, strain apc9, hits give low values 1.05 | locus YLR113W, strain HOG1, hits give low values 0.923 | locus YLR221C, strain rsa3, hits give low values 0.954 | locus YLR258W, strain gsy2, hits give low values 0.996 | [11] 0.99 | locus YLR268W, strain sec22, hits give low values 1.03 | locus YLR320W, strain mms22, hits give low values 0.955 | locus YLR330W, strain CHS5, hits give low values 1.04 | locus YLR342W, strain FKS1 (second series), hits give low values 1.04 | locus YLR342W, strain FKS1, hits give low values 1 | locus YLR357W, strain rsc2, hits give low values 1.09 | locus YLR370C, strain arc18, hits give low values 0.993 | locus YLR371W, strain rom2, hits give low values 1.07 | locus YLR384C, strain iki3, hits give low values 1.01 | locus YLR418C, strain cdc73, hits give low values 1.03 | locus YML016C, strain PPZ1, hits give low values 1.02 | locus YML032C, strain rad52, hits give low values 1.02 | locus YML120C, strain ndi1, hits give low values 0.962 | locus YML124C, strain tub3, hits give low values 1.05 | locus YMR058W, strain fet3, hits give low values 1.01 | locus YMR078C, strain ctf18, hits give low values 1.08 | locus YMR125W, strain sto1, hits give low values 1.04 | locus YMR129W, hits give low values 1.01 | locus YMR205C, strain PFK2, hits give low values 0.989 | locus YMR223W, strain ubp8, hits give low values 1.01 | locus YMR231W, strain pep5, hits give low values 0.993 | [12] 1.02 | locus YMR307W, strain GAS1, hits give low values 1.1 | locus YNL067W, strain RPL9B, hits give low values 0.999 | locus YNL071W, strain lat1, hits give low values 1.01 | [13] 1 | locus YNL183C, strain NPR1, hits give low values 0.854 | locus YNL209W, strain ssb2, hits give low values 1.02 | locus YNL233W, strain BNI4, hits give low values 1.05 | locus YNL248C, strain rpa49, hits give low values 1.01 | locus YNL250W, strain rad50, hits give low values 1.03 | locus YNL271C, strain bni1, hits give low values 1.01 | locus YNL298W, strain CLA4, hits give low values 0.977 | locus YNL307C, strain MCK1, hits give low values 1.04 | locus YNL322C, strain KRE1 (second series), hits give low values 1.02 | [14] 1.03 | locus YNR049C, strain mso1, hits give low values 1.01 | locus YNR052C, strain pop2, hits give low values 0.994 | locus YOL012C, strain htz1 1.83 | locus YOR001W, strain rrp6, hits give low values 0.979 | locus YOR061W, strain CKA2, hits give low values 1.06 | locus YOR069W, strain VPS5, hits give low values 1.03 | locus YOR070C, strain gyp1, hits give low values 1.01 | locus YOR080W, strain dia2, hits give low values 1.02 | locus YOR083W, strain WHI5, hits give low values 0.971 | locus YOR106W, strain vam3, hits give low values 0.928 | locus YOR136W, strain idh2, hits give low values 1.06 | locus YOR144C, strain elg1, hits give low values 1.04 | locus YOR184W, strain ser1, hits give low values 1.01 | locus YOR265W, strain rbl2, hits give low values 1.01 | locus YOR270C, strain vph1, hits give low values 0.964 | locus YOR290C, strain snf2, hits give low values 0.979 | locus YOR316C, strain cot1, hits give low values 1.05 | locus YPL051W, strain arl3, hits give low values 0.978 | locus YPL078C, strain atp4, hits give low values 0.982 | locus YPL106C, strain sse1, hits give low values 1.08 | locus YPL240C, strain hsp82, hits give low values 1.01 | locus YPL256C, strain CLN2, hits give low values 0.952 | locus YPR119W, strain clb2, hits give low values 1.03 | locus YPR141C, strain kar3, hits give low values 1.06 | locus YPR163C, strain tif3, hits give low values 1.06 | locus YPR167C, strain met16, hits give low values 1.05 | strain wtn01, hits give low values 1.06
